The whole screen tested about 360,000 compounds, of which about 8,200 (2.3%) were called active. No stated cut-off is given here; in the data, active means inhibition above about 27%; inactive means the rest. Many of the other results were omitted from the sample, so actives are more common in it than they were.
Each compound was assayed against Fructose-bisphosphate aldolase (Mycobacterium tuberculosis (strain ATCC 25618 / H37Rv)) (UniProt P9WQA3) (assay: Mtb FBA enzyme inhibitors, primary screen, biochemical, fluorescence, strain H37Rv (AID 588726;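 further: 0% = vehicle and 100% = reference inhibitor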)). Settings: purified M. tuberculosis FBA, fluorescence read-out, at 1 µM, hits give high values.
Chain of Fructose-bisphosphate aldolase (Mycobacterium tuberculosis (strain ATCC 25618 / H37Rv)) (P9WQA3 whole entry, looked up): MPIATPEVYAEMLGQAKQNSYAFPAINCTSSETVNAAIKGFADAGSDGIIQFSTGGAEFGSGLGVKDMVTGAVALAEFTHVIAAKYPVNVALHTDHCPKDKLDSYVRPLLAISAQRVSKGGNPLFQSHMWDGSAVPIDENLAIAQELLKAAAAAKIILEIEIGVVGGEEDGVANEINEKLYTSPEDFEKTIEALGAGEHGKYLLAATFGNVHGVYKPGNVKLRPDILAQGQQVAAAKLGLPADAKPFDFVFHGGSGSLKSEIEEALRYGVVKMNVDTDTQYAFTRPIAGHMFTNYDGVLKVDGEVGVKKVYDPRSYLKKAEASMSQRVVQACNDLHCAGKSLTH

Row | Structure (SMILES) | inhibition
1 | COc1ccccc1-n1c(C)nc2cc(C(=O)NCc3ccc4c(c3)OCO4)ccc21 | 0.13% (inactive)
2 | O=C1N[C@@H](Cc2ccccc2)C(=O)N2[C@@H]3N(S(=O)(=O)c4ccc(F)cc4)c4ccccc4[C@]3(Br)C[C@@H]12 | -1.67% (inactive)
3 | CC(C)N(C(=O)CSc1nc(COc2ccccc2)nc2ccccc12)C(C)C | -0.47% (inactive)
4 | O=c1cc(CN2CCN(S(=O)(=O)/C=C/c3ccccc3)CC2)c2ccc(O)cc2o1 | 137% (active)
5 | O=S1(=O)CC/C(=N\Nc2ccc(F)cc2)c2ccsc21 | 0.47% (inactive)
6 | O=C1C2C3C=CC(C3)C2C(=O)N1c1ccc(S(=O)(=O)Nc2nccs2)cc1 (stereo unspecified) | -2.35% (inactive)
7 | COC(=O)c1c(C(=O)OC)c(-c2cccc(C)c2)n2c1CS(=O)C2 (stereo unspecified) | -0.62% (inactive)
8 | Cn1nc(N)c2ncc(C(Cl)(Cl)Cl)nc21 | -3.83% (inactive)
9 | CC(=O)N1CC(=O)N(CC(=O)Nc2ccc(Br)cc2)C1=S | -0.11% (inactive)
10 | N#Cc1c(N)nc2c(c1N)CC(C(F)(F)F)O2 (stereo unspecified) | 0.26% (inactive)
11 | COc1cccc2sc3cc(NCC[C@@H]4CCCN4C)ccc3c(=O)c12 | 40.4% (active)
12 | Cc1ccc(CCNC(=O)c2ccc3nc4ccccc4c(=O)n3c2)cc1 | 12.9% (inactive)
13 | CN(C)C(=O)N1CCNCC1 | 2.64% (inactive)
14 | O=C1C=C(c2ccccc2)CCC1 | 3.76% (inactive)
15 | CCCc1cc(=O)n2[nH]c(SCc3ccccc3)nc2n1 | -0.14% (inactive)
16 | CCCNC(=S)NC1CC2CCCC(C1)N2CC(C)C (stereo unspecified) | 0.49% (inactive)
17 | CC(=O)N(C)c1ccc(NC(=O)Nc2cccc3ccccc23)cc1 | 6.26% (inactive)
18 | Clc1ccc2c(c1)C1=C(C(c3ccncc3)O2)C(c2ccc(Br)cc2)n2ncnc2N1 (stereo unspecified) | 1.95% (inactive)
19 | CC1(C)Cc2c(sc(NC(=O)C(=O)N3CCOCC3)c2C#N)CO1 | 1.66% (inactive)
20 | Cc1ccccc1CN1CCNC(=O)C1CC(=O)NCCC1=CCCCC1 (stereo unspecified) | 2.98% (inactive)
21 | COCCN(C(=O)CC1CCCCC1)c1c(N)n(CC(C)C)c(=O)[nH]c1=O | 2.06% (inactive)

Row | Structure (SMILES) | inhibition
22 | CN1OC[C@@H]2CN(C(=O)C(C)(C)C)[C@H](c3ccc(-n4ccnc4)cc3)C[C@@H]21 | 3.11% (inactive)
23 | CCCCCn1c(SCCC(C)C)nc2c1c(=O)[nH]c(=O)n2C | -1.96% (inactive)
24 | Cn1c(=O)c(C(=O)Nc2ncccn2)c(O)c2ccccc21 | 7.7% (inactive)
25 | Cc1cc(=O)oc2c(C)c(OC(C)C(=O)NC3CCN(Cc4ccccc4)CC3)ccc12 (stereo unspecified) | 14.6% (inactive)
26 | N#Cc1cnn2cc(CCN3CCOCC3)c(-c3ccc(F)cc3)nc12 | 15.8% (inactive)
27 | COc1ccc2c(CC(=O)OCC(=O)Nc3ccccc3[N+](=O)[O-])coc2c1 | 2.62% (inactive)
28 | CCN(CC)c1ccc(C(=O)c2cnc(/N=C/N(C)C)s2)cc1 | -0.9% (inactive)
29 | OCCNc1nc2ccccc2n1-c1ncnc2sc3c(c12)CCC3 | 3.23% (inactive)
30 | CCCCn1c(SCc2ncc(-c3ccccc3)o2)nc2cc(S(N)(=O)=O)ccc21 | -3.35% (inactive)
31 | Cc1ccc(C)c(NC(=O)c2ccc(OC(=O)c3ccco3)cc2)c1 | 3.01% (inactive)
32 | CCOC(=O)c1nn(-c2ccccc2F)c2nc(Nc3ccccc3)cc(=O)n12 | -2.45% (inactive)
33 | Cc1cc2oc3ccc(NCCC4CCCN4C)cc3c(=O)c2cc1C (stereo unspecified) | -0.55% (inactive)
34 | CCCn1nc(NS(=O)(=O)c2ccccc2)c2cc3cc(C)ccc3nc21 | -1.36% (inactive)
35 | O=C(OC1CCOC1=O)c1ccc(-c2nc3ccccc3s2)s1 (stereo unspecified) | 36.7% (active)
36 | CC(C)Cn1c(N)c(C(=O)NCc2cccs2)c2nc3ccccc3nc21 | 48.5% (active)
37 | CCCN(CC(=O)Nc1ccccc1C)C(=O)c1ccc(OCC(=O)N2CCOCC2)c(OCC)c1 | -1.46% (inactive)
38 | CCCN1C2=C(C(=O)CCC2)C(c2ccc(O)c(Br)c2)C2=C1CCCC2=O | -1.2% (inactive)
39 | O=C(c1cc(-c2ccc(Cl)s2)nc2ccccc12)N1CCOCC1 | 93.6% (active)
40 | NC(=O)C1CCN(C(=O)COc2ccc3c4c(c(=O)oc3c2)CCC4)CC1 | 30.9% (active)
41 | Cc1cc(=O)n2nc(N3CCC(C(=O)Nc4c(F)c(F)c(F)c(F)c4F)CC3)sc2n1 | -1.25% (inactive)
42 | COc1ccc(OC)c(NC(=O)C2CCCN2S(=O)(=O)c2ccc3c(c2)CC(C)N3C(C)=O)c1 (stereo unspecified) | -1.84% (inactive)

Row | Structure (SMILES) | inhibition
43 | COc1ccccc1NC(=O)COC(=O)COc1ccccc1F | -0.62% (inactive)
44 | CC(C)(C)NC(=O)NC(=O)COC(=O)C1(C)CC1(Cl)Cl (stereo unspecified) | 0.89% (inactive)
45 | NS(=O)(=O)c1ccc2nc(NC(=O)C3=COCCO3)sc2c1 | 1.72% (inactive)
46 | COc1cc2c(cc1OC)C1C(=O)c3cc(OS(C)(=O)=O)c(OC)cc3C1N(C)C2=O (stereo unspecified) | 3.73% (inactive)
47 | CCOc1ccc(C(=O)CCC(=O)NC2=NCCS2)cc1 | -2.69% (inactive)
48 | O=C(Nc1nnc(C2=COCCO2)o1)c1ccc([N+](=O)[O-])s1 | -5.53% (inactive)
49 | CCCCn1c(N)c(N(CC(C)C)C(=O)c2cnc(C)cn2)c(=O)[nH]c1=O | 0.47% (inactive)
50 | COc1ccccc1N(CC(=O)N/N=C(\C)c1ccccc1O)S(=O)(=O)c1ccc(C)cc1 | 2.36% (inactive)
51 | CCC(Cc1ccccc1)NC(=O)C1CCCCC1 (stereo unspecified) | -3.87% (inactive)
52 | CC1(C(=O)Nc2cccc3c2CCCC3)CCN1C(=O)CCc1ccc(Cl)cc1Cl (stereo unspecified) | 0% (inactive)
53 | Cc1cccc(C(=O)NC(=S)N2CCN(c3ccc([N+](=O)[O-])cc3)CC2)c1 | -0.47% (inactive)
54 | CCOC(=O)c1[nH]c2ccc(OC)cc2c1NC(=O)N1CCOCC1 | 28.4% (active)
55 | Cc1c(OC(C)C(=O)N[C@@H](Cc2ccccc2)C(=O)O)ccc2c3c(c(=O)oc12)CCCC3 (stereo partly specified) | 57.5% (active)
56 | Cc1cc(Cl)ccc1OCCCC(=O)NCc1ccccn1 | 1.44% (inactive)
57 | c1ccc(-c2cn3c(n2)CCc2ccc4cccnc4c2-3)cc1 | 6.65% (inactive)
58 | CCOC(=O)c1cc2c(=O)n3ccccc3nc2n(CC(C)C)c1=NC(=O)c1c(-c2c(F)cccc2Cl)noc1C | 13.1% (inactive)
59 | Cc1c(OC(C)C(=O)NCC2CCC(C(=O)O)CC2)ccc2c1oc(=O)c1ccccc12 (stereo unspecified) | 11.2% (inactive)
60 | c1ccc2c(c1)CSc1sccc1C2=C1CCNCC1 | 4.51% (inactive)
61 | CCCCC(=O)Nc1ccc2c(c1)C(=O)NC2=O | 42.1% (active)

Source: PubChem BioAssay AID588726 (The Scripps Research Institute Molecular Screening Center, 2011)
